Compound activity: PubChem, several laboratories
The list is not random: actives were taken first. Their share in the collection is about 0.5%.
AddAB inh: less growth of phage-infected E. coli with AddAB | E. coli expressing H. pylori AddAB, absorbance growth | AID 435030 | 0.29% of 330,000 active | inhibition, % at 11.9 µM; in the data active = inhibition above about 12%;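 also: 0% = vehicle wells of infected cells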
phage Ecoli inh: E. coli growth loss with phage present; growth absorbance; AID 651602; 0.26% of 360,000 active; inhibition, % at 11.9 µM; in the data active = inhibition above about 11%
E coli growth-1: bacterial growth inhibition, counter-screen for AddAB inhibitors | E. coli V3065 growth, OD600 absorbance, 18 h | inhibition, % at 11.9 µM | 0.27% of 330,000 active;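 active = inhibition above the campaign's mean inhibition across all tested compounds plus 3 SD, cut at about 9.9% in these data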;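 also: uninfected addAB+ strain grown without phage in ampicillin broth; 0% = DMSO wells and 100% = ciprofloxacin 0.95 µg/ml wells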
Tat export inh: E. coli Tat transport inhibition; E. coli MC4100 TorA-mCherry Tat export, fluorescence; inhibition, % at 10 µM; 0.036% of 340,000 active; AID 488895;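 active = mean replicate inhibition at least 50% and at least half of replicates individually reaching 50%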;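 also: exported cargo escapes ClpAP degradation while cytoplasmic cargo is degraded and loses fluorescence; 0% = median of neutral control wells and 100% = median of NaSCN control wells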
E coli growth-2: inhibitors of Escherichia coli growth; OD600, 23 h; active compounds read low; OD600 absorbance (test concentration not listed); 0.21% of 330,000 active; AID 1053175;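 active = OD600 absorbance below the run mean of sample wells minus 3.6 SD, in any replicate, cut at about 0.56 in these data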
* marks the source's active call; other numbers are inactive results; . = not tested or not shown.

SMILES	AddAB inh	phage Ecoli inh	E coli growth-1	Tat export inh	E coli growth-2
COc1ccc(C)cc1NC(=O)CSc1ccc(-c2ccccn2)nn1	6	9	4	2	0.65
CCC(C)C(C(=O)N1CCN(C(=O)OC(C)(C)C)CC1)n1cc(CCC(=O)O)nn1 (stereo not given)	.	.	.	.	0.69
CCn1cc(C(=O)O)c(=O)c2cnc(N3CCNCC3)nc21	102*	.	103*	.	.
O=C(c1cnn(-c2ccccc2)c1)c1cc(Br)ccc1O	4	3	0	-5	0.71
CCOC(=O)N/N=C/C(Cl)=C/c1ccccc1	9	2	13*	5	.
Cc1ccnc(NC(=O)c2ccccc2[N+](=O)[O-])c1	2	3	1	2	0.7
CCSc1nnc(NC(=O)c2ccccn2)s1	9	0	11*	19	0.67
Cc1cc(C(C#N)c2ccc(Cl)cc2)c(Cl)cc1NC(=O)c1cc(I)cc(I)c1O (stereo not given)	8	5	11*	-9	.
CCOc1ccc2[nH]c3c(NCCN(C)C)ncnc3c2c1	0	1	-1	8	0.68
CC[C@H]1OC(=O)C[C@@H](O)[C@H](C)[C@@H](O[C@@H]2O[C@H](C)C[C@H](N(C)C)[C@H]2O)[C@@H](CC=O)C[C@@H](C)C(=O)C=C[C@]2(C)O[C@H]2[C@@H]1C	99*	.	100*	.	.
Cc1ccc(-n2[nH]c(C)c(C=Nc3ccc(S(=O)(=O)Nc4nccs4)cc3)c2=O)c(C)c1	13*	.	6	.	0.61
O=c1cnnc(NN=Cc2ccccn2)[nH]1	.	.	.	.	0.43*
CCOc1cccc(/C=N/NC(=S)Nc2ccccc2[N+](=O)[O-])c1O	12	11*	9	-16	.
O=C(Nc1ccccc1)Nc1ncc([N+](=O)[O-])s1	.	4	.	22	0.36*
O=C(Oc1ccc(Cl)c2cccnc12)c1cccc([N+](=O)[O-])c1	3	0	-2	5	0.51*
Oc1ccc(CN2CCN(c3ccccc3)CC2)c2cccnc12	3	.	2	2	0.62
Cc1ccc(C(=O)N2CCCC(CCC(=O)NCc3ccccc3F)C2)cn1 (stereo not given)	-2	2	-2	0	0.72
CCOc1ccc2[nH]c3c(NCCC(C)C)ncnc3c2c1	.	8	.	-4	0.5*
COc1ccc2cc(C(=O)C3CCCN(C(=O)Cc4c(C)noc4C)C3)ccc2c1 (stereo not given)	1	-2	-2	-2	0.54*
CCCCCCC(=O)N1CCN(c2cc3c(cc2F)c(=O)c(C(=O)O)cn3CC)CC1	10	3	8	-2	.
COC(=O)c1ccccc1NC=C1CCc2c(c(C)nn2-c2ccccn2)C1=O	.	.	.	.	0.73
CCn1c(CCn2c3ccccc3c3ccccc32)n[nH]c1=S	3	5	4	50*	0.68
CC(C)CNC(=S)NC(=O)c1csc([N+](=O)[O-])c1	4	1	-1	-15	0.57
CCN1C(=O)C2C(c3ccc(-c4ccc5c(c4)OCO5)c(OC)c3)N[C@@](C)(C(=O)OC)C2C1=O (stereo not given in full)	.	.	.	.	0.67
COc1ccc2cc(C(=O)C3CCCN(C(=O)c4snnc4C)C3)ccc2c1 (stereo not given)	-3	-1	-1	3	0.69
SMILES	AddAB inh	phage Ecoli inh	E coli growth-1	Tat export inh	E coli growth-2
CC(C)n1ncc2c(C(=O)O)cc(C3CC3)nc21	0	-2	-5	-11	0.74
O=C(NCc1ccccc1)c1cc(S(=O)(=O)N2CCCCC2)ccc1N1CCOCC1	0	2	3	-3	0.44*
CO[C@H]1C=CO[C@@]2(C)Oc3c(C)c(O)c4c(O)c(c5c(c4c3C2=O)NC2(CCN(CC(C)C)CC2)N=5)=NC(=O)C(C)=CC=C[C@H](C)[C@H](O)[C@@H](C)[C@@H](O)[C@@H](C)[C@H](OC(C)=O)[C@@H]1C	100*	.	102*	.	.
N#Cc1cccc(NC(=O)Nc2cccs2)c1	6	5	5	2	0.54*
CCn1cc(C(=O)O)c(=O)c2cnc(N3CCN(C(=S)NC(=O)c4ccc(Cl)cc4)CC3)nc21	4	.	4	.	0.43*
O=C1CSC(=S)N1/N=C/c1ccc2c(c1)OCCO2	5	1	9.9*	7	.
CCC(=O)NC(c1ccco1)c1cc(Cl)c2cccnc2c1OC (stereo not given)	0	1	-1	-20	0.68
O=c1cc(CSc2nnc(Nc3ccccc3)s2)nc2sccn12	1	4	2	-8	0.68
CC1=NN(C(N)=S)C(=O)C1N=Nc1cccc2ccccc12 (stereo not given)	7	.	14*	.	.
Cc1c(-n2cc(C(=O)O)c(=O)c3cc(F)c(N4CCCC(O)C4)c(F)c32)c(=O)n(-c2ccccc2)n1C (stereo not given)	2	1	1	6	0.72
C=Cn1cc[n+](CC(=O)c2ccc(-c3ccccc3)cc2)c1	11	6	13*	2	0.68
CC(=O)Nc1ccc(C(=O)CCl)cc1	-1	3	-1	-17	0.41*
CCCCCCCCCC(=O)N1CCN(c2cc3c(cc2F)c(=O)c(C(=O)O)cn3CC)CC1	0	1	1	0	0.56
CCCCCN=C(N)NN=Cc1c[nH]c2ccc(OC)cc12	.	.	.	.	0.059*
CC1=C(C(=O)OCC2CCCO2)C(c2coc3ccc(Cl)cc3c2=O)C2=C(CCCC2=O)N1 (stereo not given)	1	4	1	-11	0.73
COc1ccccc1NC(=O)CSc1ccc(-c2ccccn2)nn1	11	12*	9	1	0.7
COc1ccccc1NC(=O)CN(Cc1ccco1)C(=O)c1cc2ccccc2o1	2	.	-3	3	0.54*
O=C(c1ccc(O)c(Br)c1)c1cc(Br)ccc1O	.	11	.	-6	0.39*
CCn1cc(SCC(=O)NCc2ccc3c(c2)OCO3)c2ccccc21	-1	3	1	-18	0.7
CCCCN1CCNCC1c1ccccc1 (stereo not given)	.	.	.	.	0.71
CCC(C)C(C(=O)N1CCNCC1)n1cc(CCCN=C(N)N)nn1 (stereo not given)	.	.	.	.	0.7
Cc1nn(-c2ccccc2)c(N2CCCC2)c1C=NNC(=S)Nc1ccccc1F	.	.	.	.	0.72
CC[C@H]1OC(=O)[C@H](C)[C@@H](O[C@H]2C[C@@](C)(OC)[C@@H](O)[C@H](C)O2)[C@H](C)[C@@H](O[C@@H]2O[C@H](C)C[C@H](N(C)C)[C@H]2O)[C@](C)(O)C[C@@H](C)C(=NOCOCCOC)[C@H](C)[C@@H](O)[C@]1(C)O	9	10	11*	3	.
CSc1nc(N)nc2c1ncn2CC(=O)NCC(c1ccccc1)c1ccccc1	1	2	-2	4	0.7
Brc1ccc(NN=C(N=Nc2nn[nH]n2)c2ccccc2)cc1	.	.	.	.	0.6
SMILES	AddAB inh	phage Ecoli inh	E coli growth-1	Tat export inh	E coli growth-2
CCCCCC(=O)NNC(=S)NC(C)=O	-2	-8	0	-2	0.48*
CCc1ccccc1NC(=O)NNC(=O)c1ccc2ccccc2c1O	1	5	4	7	0.71
O=C(CC(c1ccccc1)(c1ccccc1)c1ccccc1)NC(Cc1ccccc1)C(=O)O (stereo not given)	.	.	.	.	0.7
Cc1cc2nc3c(=O)[nH]c(=S)[nH]c3nc2cc1NC(=O)C(F)(F)F	7	9	10*	-11	0.66
COc1ccc(NC(=O)CSc2ccc(-c3ccccn3)nn2)cc1OC	1	9	1	6	0.68
O=C(NNC(=S)NC(=O)c1cccnc1)c1ccc(Cl)cc1	-6	-2	-2	11	0.53*
Nc1nc2ccccc2n1Cc1ccc(Cl)c(Cl)c1	3	-2	3	13	0.44*
